Test results taken from PubChem BioAssay (Tox21).
Inconclusive results are not listed. Entries that show only a call come without a potency. Activity calls are given as the source filed them. The call rests on the fitted dose curve; in most records, active means well fitted inhibition curve with a large enough effect in the repeat runs; inconclusive means weak or mixed curves; inactive means no such curve, though single readings can be large or run the other way. Positions of bridges follow the written chain, without caps; N, C: chain ends. Non-standard residues stand in square brackets, D forms with d. Residues, ends and D or L forms follow the SMILES beside them. hArg = N=C(N)NCCCC[C@H](N)C(=O)O; Mpa = O=C(O)CCS

Target: Cytochrome P450 2D6 (Homo sapiens) (UniProt P10635)
Sequence (P10635 whole entry, looked up): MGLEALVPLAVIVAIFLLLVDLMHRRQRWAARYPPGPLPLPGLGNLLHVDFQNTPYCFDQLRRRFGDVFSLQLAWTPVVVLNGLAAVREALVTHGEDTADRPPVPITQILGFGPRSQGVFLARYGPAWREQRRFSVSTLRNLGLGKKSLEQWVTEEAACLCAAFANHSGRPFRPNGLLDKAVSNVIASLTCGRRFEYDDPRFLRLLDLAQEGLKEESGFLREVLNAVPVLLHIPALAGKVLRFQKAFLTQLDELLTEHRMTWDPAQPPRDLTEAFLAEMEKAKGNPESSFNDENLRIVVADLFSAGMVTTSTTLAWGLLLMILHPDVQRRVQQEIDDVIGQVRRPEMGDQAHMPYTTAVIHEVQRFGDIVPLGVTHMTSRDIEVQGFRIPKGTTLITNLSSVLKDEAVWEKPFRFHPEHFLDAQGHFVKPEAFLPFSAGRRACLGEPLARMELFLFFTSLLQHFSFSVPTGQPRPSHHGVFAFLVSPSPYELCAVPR
Test: Cytochrome P450 Family 2 Subfamily D Member 6 (CYP2D6) small molecule antagonists: luciferase reporter qHTS assay (AID 1671196); further: nearly all actives have a fitted effect of over 50% in size
Conditions: P450-Glo CYP2D6 enzyme assay, luciferin luminescence, 1 h; series mostly up to 115 µM
From the text: U.S. Tox21 Program National Center for Advancing Translational Sciences [NCATS] U.S. Environmental Protection Agency [EPA] National Institutes of Environmental Health Sciences [NIEHS] National Toxicology Program [NTP] U.S. Food and Drug Administration [FDA] Tox21 Assay Overview: Cytochrome P450 (CYP) enzymes are membrane-bound hemeproteins that play a key role in metabolism of drugs and xenobiotics. Evaluation of the effect of chemicals on CYP isozymes is useful to minimize the adverse drug reactions and toxicities in drug development process. Tox21 chemicals were tested for their effect on CYP enzyme activities by using P450-Glo (TM) screening systems (Promega Corporation, Madison, WI). These systems provide a luminescent method containing proluciferin substrates and are converted to luciferin products by CYP isozymes. The luciferin products formed are detected with a luciferin detection reagent, and the amount of light produced is proportional to CYP activity. P450-Glo (TM) CYP2D6 screening system (Catalog. No. V9890) was used to detect the compounds that interfere in CYP2D6 activity.
Tox21 Assay Protocol Summary: Two ul of enzyme-substrate mix was dispensed into medium binding white/solid 1536-well plates (Greiner Bio-One North America Inc., Monroe, NC) using a BioRaptr Flying Reagent Dispenser (FRD, Beckman Coulter, Brea, CA). […] The assay plates were incubated at room temperature for 10 min. Then 2 ul of NADPH regeneration solution was added to each well of the assay plates using an FRD and incubated at room temperature for 1 h. The reaction was stopped by adding 4 ul of detection reagent using an FRD and after 20 min incubation at room temperature the luminescence signal was measured using a ViewLux plate reader (Perkin Elmer, Shelton, CT). Data were expressed as relative luminescence units.
Potency means the concentration at half of the fitted maximal effect.

Row | SMILES | Potency | activity change, negative = inhibition
1 | CC(=O)C(C)O (stereo not given) | inactive | –
2 | OCC1CCC(CO)CC1 (stereo not given) | inactive | –
3 | CC(C)CCOC(=O)c1ccccc1 | inactive | –
4 | CC(O)CC(C)O (stereo not given) | inactive | –
5 | CCC/C=C(\C=O)CC | inactive | –
6 | CC(C)NC(=O)c1ccc(C=O)cc1 | inactive | –
7 | CCN(CC)CCN | inactive | –
8 | COc1cc(/C=C/C(N)=O)cc(OC)c1OC | inactive | –
9 | C=C(C)[C@@H]1CC=C(C)C(=O)C1 | inactive | –
10 | CCCCCCCCCCOC(C)=O | inactive | –
11 | CNCCS(=O)(=O)O | inactive | –
12 | CN(C)CC/C=C1/c2ccccc2COc2ccc(CC(=O)O)cc21 | inactive | –
13 | O=C(CN1CCNCC1)NC1CCCCC1 | inactive | –
14 | COc1ccc2c(c1)c1c3n2CCN(C)C3=NCC1 | 15.5 µM (active) | –
15 | [O-][n+]1cccc(/C(Cl)=N/OC[C@@H](O)CN2CCCCC2)c1 | 15.5 µM (active) | –
16 | OCCN1CCOCC1 | inactive | –
17 | CC(=O)CCc1ccc(OC(C)=O)cc1 | inactive | –
18 | C=C(C)C1CC=C(C)C(=O)C1 (stereo not given) | inactive | –
19 | O=C(O)CONC(=O)c1ccccc1 | inactive | –
20 | CCOC(=O)CC1(C)OCC(C)O1 (stereo not given) | inactive | –

Row | SMILES | Potency | activity change, negative = inhibition
21 | CCCCCCCCCOC(=O)CCCCC(=O)OCCCCCCC | inactive | –
22 | CCC(C)OC(C)CC (stereo not given) | inactive | –
23 | NC(=O)[C@@H]1CSSCCC(=O)N[C@@H](CCCCN=C(N)N)C(=O)NCC(=O)N[C@@H](CC(=O)O)C(=O)N[C@@H](Cc2c[nH]c3ccccc23)C(=O)N2CCC[C@H]2C(=O)N1 ([Mpa][hArg]GDWPC-NH2; disulfide 1-7) | inactive | –
24 | C/C(=C1\CCOC(=O)S1)N(C=O)Cc1cnc(C)nc1N | 13.8 µM (active) | –
25 | Cc1ccc2c(c1)C(=O)c1ccccc1C2=O | 28.2 µM (active) | –
26 | CC(C)Cn1cnc2c1c(=O)n(C)c(=O)n2C | inactive | –
27 | CC1c2ccccc2CN1NC(=O)c1ccc(Cl)c(S(N)(=O)=O)c1 (stereo not given) | inactive | –
28 | CCCCC1CCC(O)CC1 (stereo not given) | inactive | –
29 | O=C1CCCCO1 | inactive | –
30 | [O]=[Mo](=[O])=[O] | – | -4.35% [at 23.6 µM] (inactive)
31 | Cc1ccc(C)c([N+](=O)[O-])c1 | inactive | –
32 | c1ccc(-c2nn[nH]n2)cc1 | inactive | –
33 | CC(=O)O[C@H]1C[C@@H]2CC[C@@]1(C)C2(C)C | inactive | –
34 | COc1cc2c(cc1OC)CN(C(=O)[C@H](C)N[C@@H](CCc1ccccc1)C(=O)O)[C@H](C(=O)O)C2 | inactive | –
35 | CCCCOC(=O)[C@H](C)O | inactive | –
36 | CCOCCOCC | inactive | –
37 | CC(C)OC(=O)CCC(=O)OC(C)C | inactive | –
38 | O=S(=O)(O)c1ccc2c(N=Nc3ccc(S(=O)(=O)O)c4ccccc34)c(O)c(S(=O)(=O)O)cc2c1 | – | -11.1% [at 10.5 µM] (inactive)
39 | COCCc1ccccn1 | inactive | –
40 | CC(=O)OC1CCCCC1C(C)(C)C (stereo not given) | inactive | –
